Compound activity from PubChem.
LYPLA2 counter – LYPLA2 (human) inhibition in PME1 counter-screen. recombinant LYPLA2, FP-Rh probe fluorescence polarization. 0.38% of 320,000 active. inhibition, % at 5.9 µM. O95372;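 active means inhibition above the screen-wide mean plus 3 SD, limit set per campaign, cut at about 26% in these data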;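 further: 0% = LYPLA2 with DMSO and 100% = wells lacking LYPLA2 enzyme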
Fam108B inh – blocks mouse Fam108B hydrolase in RBBP9 counter-screen; recombinant Fam108B, FP-Rh probe fluorescence polarization; inhibition, % at 9.51 µM; 0.33% of 300,000 active; AID 1947;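 active means inhibition above the screen mean inhibition plus 3 SD, computed separately per campaign, cut at about 18% in these data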;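 further: inhibitors lower polarization as less probe binds the enzyme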
PME-1 primary – blocks human protein phosphatase methylesterase 1; Q9Y570; recombinant PME-1, FP-Rh probe fluorescence polarization; inhibition, % at 5.9 µM; 0.53% of 320,000 active; AID 2130;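 active means inhibition above the campaign mean of all compounds plus 3 SD, cut at about 26% in these data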;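 further: competitive labeling of PME-1 active site by serine hydrolase directed probe; 0% = PME-1 with DMSO and 100% = wells lacking PME-1 enzyme; inhibitors block probe labeling so polarization falls and inhibition rises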
PREPL inh – human PREPL enzyme inhibition; inhibition, % at 5.96 µM; recombinant PREPL, fluorescence polarization activity-based probe; 0.68% of 320,000 active;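 further: 0% = enzyme with DMSO and 100% = wells lacking enzyme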
LYPLA1 inh – counter-screen for PME1 inhibitors: inhibitors of human LYPLA1; O75608; recombinant LYPLA1, FP-Rh probe fluorescence polarization; inhibition, % at 5.9 µM; 0.16% of 320,000 active; AID 2174;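 active means inhibition above the mean of all tested compounds plus 3 SD, set per campaign, cut at about 14% in these data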;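 further: inhibitors block serine hydrolase probe labeling of LYPLA1 so polarization falls; 0% = enzyme with DMSO and 100% = wells lacking LYPLA1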
MEX-5 binding – C. elegans MEX-5 TCR-2 RNA binding activity; Q9XUB2; MEX-5/FITC-TCR2 RNA binding, fluorescence polarization; stronger effect = lower value; activity score (negative = inhibition of binding), % at 10 µM; 0.38% of 300,000 active;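 active means inhibition past about -25% in most replicates, and total fluorescence under double the plate's negative control median, limit read from the data; inconclusive means replicates evenly split on the limit, or fluorescence at least double controls; inactive means too little inhibition in most replicates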;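 further: 0% = DMSO and -100% = 5 µM competing unlabeled TCR2 RNA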
Target sequence (Q9XUB2 whole entry, looked up): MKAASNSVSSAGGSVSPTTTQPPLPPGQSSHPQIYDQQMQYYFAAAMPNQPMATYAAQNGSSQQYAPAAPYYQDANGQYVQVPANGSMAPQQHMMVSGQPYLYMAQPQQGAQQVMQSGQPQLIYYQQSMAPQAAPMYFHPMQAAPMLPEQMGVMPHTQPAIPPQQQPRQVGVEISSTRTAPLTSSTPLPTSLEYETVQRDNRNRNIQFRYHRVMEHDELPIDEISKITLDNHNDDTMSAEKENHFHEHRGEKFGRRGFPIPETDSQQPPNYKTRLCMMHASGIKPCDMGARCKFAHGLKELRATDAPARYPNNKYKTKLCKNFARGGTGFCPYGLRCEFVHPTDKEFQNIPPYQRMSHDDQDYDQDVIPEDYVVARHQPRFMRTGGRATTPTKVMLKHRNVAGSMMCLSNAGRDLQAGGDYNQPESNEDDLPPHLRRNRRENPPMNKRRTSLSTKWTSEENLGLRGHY
PREPL confirm – human PREPL inhibition, confirmation. 67% of 2,000 active. recombinant PREPL, fluorescence polarization activity probe. shares compounds with PREPL inh. inhibition, % at 5.96 µM;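 further: 0% = protein with DMSO and 100% = wells lacking protein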
Numbers without * were called inactive; ? = inconclusive; . = no result shown. Compounds with a hit are over-represented: about 1.6% of the library has one in this group of screens. Unless noted, no stated cut-off is given here; in the data, active means inhibition above about 43%; inactive means the rest.

SMILES | LYPLA2 counter | Fam108B inh | PME-1 primary | PREPL inh | LYPLA1 inh | MEX-5 binding | PREPL confirm
Cc1ccc(/C=N/N=C2/NC(=O)CS2)o1 | 1.2 | 1.1 | -2.3 | -3.7 | 3.4 | 1.4 | .
CCCCN1C(=N)N([C@@H](CCC)CN2CCC[C@H]2CN2C(N)=NC[C@H]2CC(C)C)C[C@H]1Cc1ccccc1 | . | . | . | 48.3* | . | . | 49.3*
CN1CCc2c(sc3c2C(=O)NC(c2cn(Cc4ccccc4)c4ccccc24)N3)C1 (stereo not drawn) | -11.6 | -5.6 | 12.8 | 55.5* | -6.1 | -2.3 | 60.6*
O=C1c2ccccc2C(=O)N1OCCOCCOCCBr | -4.5 | -3.9 | -0.9 | 6.9 | -3.4 | -0.1 | .
CCN(CC)c1ccc(-c2nn3c(-c4n[nH]c5c4CCC5)nnc3s2)cc1 | 3.1 | -3.0 | 22.5 | 78.8* | -0.6 | -0.3 | 68.1*
O=C1C(NS(=O)(=O)c2cccs2)=C(N2CCN(c3cccc(Cl)c3)CC2)C(=O)c2ccccc21 | 16.4 | 10.1 | 3.4 | 58.0* | 2.6 | -0.3 | 55.9*
CCCCCN(C(=O)CCC(=O)OCc1cc(C(C)=O)ccc1OC)c1c(N)n(CCCC)c(=O)[nH]c1=O | -1.4 | 1.9 | 2.2 | -6.4 | -0.9 | 0.0 | .
N#CC1=C(Nc2ccccc2)SC=C(c2ccc(F)cc2)N=C1N1CCOCC1 | -0.8 | -2.1 | -1.4 | 51.7* | 2.5 | 1.7 | 35.7
O=C(O)CCCNS(=O)(=O)c1cccc2nsnc12 | 2.8 | -0.8 | 1.1 | 3.5 | -3.4 | 0.0 | .
COc1cc(C2CC(=O)Oc3c(C(CCN4CCCC(C)C4)c4ccc(N(C)C)cc4)c(OC)cc(OC)c32)cc(OC)c1OC (stereo not drawn) | 2.6 | -3.7 | -1.2 | 46.3* | -2.0 | 2.3 | 52.0*
CCOc1ccccc1OCC(=O)OCC(=O)NNC(=O)c1ccc([N+](=O)[O-])cc1 | 0.2 | -0.2 | -0.8 | 8.7 | -1.6 | -4.3 | .
COc1ccc2[nH]c3c(NCCC4=CCCCC4)ncnc3c2c1 | . | . | . | . | . | 2.5 | .
N#Cc1ccc(N/N=C/c2cn(-c3ccccc3)nc2-c2ccccc2)c([N+](=O)[O-])c1 | -3.8 | 3.8 | -2.9 | -3.5 | -4.1 | 0.2 | .
COc1ccc(C(C(=O)NC2CCCC2)N(CC2CCCO2)C(=O)Cn2nnc(-c3ccc(C)o3)n2)cc1 (stereo not drawn) | 8.8 | -0.4 | 2.0 | 6.3 | 6.1 | 0.6 | .
CCCCN1C(=N)N([C@@H](C)CN2CCC[C@H]2CN2C(N)=NC[C@@H]2Cc2ccccc2)C[C@H]1Cc1ccccc1 | . | . | . | 53.6* | . | . | 44.0*
Cc1ccc(NC(=S)NN(C)c2nc(C)cnc2C)cc1 | -1.2 | 2.4 | -3.8 | -12.1 | 2.7 | 2.9 | .
OCC1CCCCN1CCNCc1cn[nH]c1-c1cccc2ccccc12 (stereo not drawn) | 0.7 | 0.3 | 2.5 | 43.8* | 1.8 | 13.3 | 42.7
O=C1C(Nc2ccccc2)=C(N2CCCCC2)C(=O)c2ccccc21 | 9.7 | 7.8 | 4.4 | 5.5 | 3.5 | 0.5 | .
O=c1c2c3c(sc2nc(NCCO)n1CCc1ccccc1)CCCCC3 | 5.4 | 8.4 | 18.1 | 164.1* | -0.7 | -1.1 | 40.3
CN(CC(=O)Nc1ccc(Cl)cc1)C(=O)c1cccc(S(=O)(=O)N2CCN(Cc3ccccc3)CC2)c1 | -5.8 | -1.1 | -4.6 | 55.2* | -4.3 | 0.7 | 67.7*
O=[N+]([O-])c1ccc(S(=O)(=O)CC(CN2CCCCC2)N2CCCCC2)cc1 (stereo not drawn) | 1.2 | -1.2 | -4.5 | 7.8 | 1.7 | -0.4 | .
CCOC(=O)C1CCN(Cc2cn[nH]c2-c2ccccc2)CC1 | 1.9 | 1.2 | -2.4 | 16.7 | -1.3 | 3.7 | .
C1CCC(c2nn3c(-c4n[nH]c5c4CCC5)nnc3s2)CC1 | 1.3 | 4.8 | 0.5 | -0.4 | -2.0 | 0.5 | .
CCOc1cc(C)c(C(C)C)cc1S(=O)(=O)n1ccc(C)n1 | 1.8 | 4.7 | 4.0 | 10.3 | -1.2 | -2.7 | .
COc1ccc2cc1Oc1ccc(cc1)C[C@H]1c3cc(c(OC)cc3CCN1C)Oc1c(OC)c(OC)cc3c1[C@@H](C2)N(C)CC3 | -3.8 | . | 5.0 | 51.5* | -1.7 | . | 48.0*
CCn1c(O)c(N=NC(=O)c2ccc(CSc3nncn3C)cc2)c2ccccc21 | -0.8 | 3.5 | 1.9 | 11.6 | 0.2 | -2.3 | .
Cc1cccc([N+](=O)[O-])c1NC(=O)COC(=O)C1CC2CCCC(C1)C2=O (stereo not drawn) | 10.7 | -1.0 | 1.3 | 3.1 | 0.1 | -0.1 | .
